Experimental findings from PubChem BioAssay (NCATS) are described below.

Inconclusive results are not listed. Values without a mark were called inactive. Active and inactive are the calls of the source. Calls follow the shape of the dose curve; as a rule, active = well fitted inhibition curve with a large enough effect; inconclusive = small, poorly fitted or top-dose-only effect; inactive = flat fitted curve, though single readings scatter.

One assay relates to CRL-7250. As to the kind of experiment: Cytotoxic Profiling of Annotated Libraries Using Quantitative High-Throughput Screening (AID 1296008). Also: potency is read from the fitted curve at half-maximal effect. As to max response: % is scaled to controls: 0 for no effect and ±100 for the full control effect. The conditions noted are these: Five cell lines viability, CellTiter-Glo ATP luminescence, 48-72 h; max response: active compounds read low. A digest of the protocol: (§1)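 Cytotoxicity was measured as CellTiter-Glo ATP luminescence, read after 10 min at room temperature. Compound treatment of the cells lasted 48 or 72 hr at 37 degrees Celsius in a qHTS format.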
In general terms: ATP-based viability assays read luminescence as a measure of living cells.

For assay [1], the system named is HaCat. The assay is described as above. The conditions noted are these: Five cell lines viability, CellTiter-Glo ATP luminescence, 48-72 h; max response: active compounds read low. A digest of the protocol: as §1
A further assay deals with KB-3-1. The assay is described as above. The conditions noted are these: Five cell lines viability, CellTiter-Glo ATP luminescence, 48-72 h; max response: active compounds read low. Summed up: as §1
In the next assay the test system is NIH3T3. The assay is described as above. The conditions noted are these: Five cell lines viability, CellTiter-Glo ATP luminescence, 48-72 h; max response: active compounds read low. Summed up: as §1
Assay [2] has as its system HACAT. As to the kind of experiment: qHTS assay to identify novel small-molecules to repurpose for Merkel cell carcinoma treatment (AID 1296009). The conditions noted are these: MCC and control cell lines, CellTiter-Glo viability, 72 h; at 44.8 µM (top of the series) unless noted. Summed up: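 Cell viability measured by CellTiter-Glo following 72 hr compound treatment at 37 degree celsius, with NPC and MIPE libraries tested in 8- and 11-point concentration series.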
A general note: Quantitative high-throughput screening tests each substance at several concentrations.

The next assay concerns JCK. Description: qHTS profiling for inhibitors of Plasmodium falciparum proliferation (AID 504749). Also: potency is read from the fitted curve at half-maximal effect. To be noted: P. falciparum in erythrocytes, SYBR Green DNA, 72 h; series mostly up to 28.7 µM. Summed up: (§2)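 In a 72 h erythrocytic culture (37 C, humidified, 5% CO2) at 2.5% hematocrit and 0.3% starting parasitemia, compounds were tested; SYBR Green I in detergent lysis buffer stained parasite DNA overnight.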

For a further assay, the system named is P93_24. Described as above. To be noted: P. falciparum in erythrocytes, SYBR Green DNA, 72 h; series mostly up to 28.7 µM. A digest of the protocol:
as §2

The next assay concerns P94_40. Described as above. To be noted: P. falciparum in erythrocytes, SYBR Green DNA, 72 h. A digest of the protocol: as §2
In the next assay the test system is PAD. The description is as above. To be noted: P. falciparum in erythrocytes, SYBR Green DNA, 72 h; series mostly up to 28.7 µM. Summed up: as §2
Another assay has as its system PC49. The assay is described as above. To be noted: P. falciparum in erythrocytes, SYBR Green DNA, 72 h; series mostly up to 28.7 µM. Summed up: as §2
The subject of the next assay is TAB165. The assay is described as above. To be noted: P. falciparum in erythrocytes, SYBR Green DNA, 72 h; series mostly up to 28.7 µM. A digest of the protocol: as §2
In a further assay the test system is W2. The description is as above. To be noted: P. falciparum in erythrocytes, SYBR Green DNA, 72 h; series mostly up to 28.7 µM. Summed up: as §2
Also: nearly all actives have a fitted effect of over 60% in size.

Regarding `CC(C)(C)NC(=O)[C@H]1CC[C@H]2[C@@H]3CC[C@H]4NC(=O)CC[C@]4(C)[C@H]3CC[C@]12C`, the max response is -10.4% in the assay with CRL-7250, -6.73% in the assay on KB-3-1 and -8.88% in the assay on NIH3T3. The call in the assay on HaCat [1] and in the assay on HACAT [2] was inactive.

With `CN(C)N(C)C(=O)[C@@]1(Cc2ccccc2)CCCN(C(=O)[C@@H](Cc2c[nH]c3ccccc23)NC(=O)C(C)(C)N)C1`, the max response is -26.9% in the assay with CRL-7250, 4.19% in the assay with KB-3-1 and -7.17% in the assay on NIH3T3. Also, the result with HaCat [1] and in the assay on HACAT [2] was inactive.

Take `COc1ccncc1C(=O)NC(=O)Nc1ccc(-c2ccccc2)c(C(F)(F)F)c1`: the molecule was classed as inactive in the assay with CRL-7250, in the assay on HaCat [1] and in the assay on HACAT [2]. Also, the max response in the assay on KB-3-1 is -11.2%; in the assay on NIH3T3, 3.25%.

As for `O=S1(=O)CCN(Cc2cc(NCC3CCOCC3)c3[nH]c(-c4ccccc4)cc3c2)CC1`, the max response with CRL-7250 is -9.27%; in the assay with KB-3-1, 4.46%; in the assay on NIH3T3, -21.1%. In addition, the molecule was called inactive in the assay with HaCat [1] and with HACAT [2].

With `C/C=C(/C)C(=O)OC1C=C2C3C(C)C(C)C(OC(=O)C(C)C(C)O)CC3(C)CCC2(C)C2(C)CC(OC(C)=O)C3C(C)(C)C(O)C(=O)CC3(C)C12` (stereo not given), the figures for the max response in the assay on CRL-7250, with KB-3-1 and with NIH3T3 were 0.415%, 5.54% and -9.86%, respectively. Besides, the call with HaCat [1] was inactive. For the same molecule, the outcome in the assay on HACAT [2] is “inactive [at 17.4 µM]”.

For the molecule `COc1ccc(NC(=O)c2ccc(-c3ccc(-c4nnc(C)o4)cc3C)cc2)cc1N1CCN(C)CC1`, the max response in the assay on CRL-7250 is 2.13%; with KB-3-1 it was 2.03%; in the assay with NIH3T3 it was -14.5%. Further, the outcome with HaCat [1] and in the assay with HACAT [2] was “inactive; activator” each time.

As for `CC(=O)O[C@@H]1C[C@@]2(C)C(CC[C@]3(C)C2CC=C2C4CC(C)(C)CC[C@]4(C(=O)O)CC[C@]23C)C(C)(C)[C@H]1O` (stereo not given in full), the max response was 3.23% in the assay with CRL-7250, -16.7% in the assay with KB-3-1 and -4.52% with NIH3T3. Besides, the outcome with HaCat [1] was inactive. Further, the outcome in the assay on HACAT [2] is “inactive [at 17.4 µM]”.

Regarding `C=C1C(=O)OC2CC(C)C(CCC(C)=O)=CCC12` (stereo not given), the max response with CRL-7250 is -28.7%; with KB-3-1 it was -13.7%. Besides, the result in the assay on HaCat [1] and with HACAT [2] was inactive.

Regarding `CN1CCC(c2cn(C)c3ccc(OS(=O)(=O)c4c(F)cccc4F)cc23)CC1`, the outcome in the assay on CRL-7250, with HaCat [1] and with HACAT [2] was inactive. Besides, the max response in the assay on KB-3-1 was -7.12%; in the assay with NIH3T3, 3.31%.

Regarding `CCOc1nc(NC(=O)Cc2cc(OC)ccc2OC)cc(N)c1C#N`, the max response in the assay with CRL-7250 was -9.74%; in the assay on KB-3-1 it was 7.15%. The result in the assay with HaCat [1] and in the assay with HACAT [2] was inactive.

On to `C=C(C)C1=C[C@@]2(C)C(=CC1=O)CC[C@@H](O)[C@@H]2C`, for which, in the assay with CRL-7250, the max response is 3.24%. The result in the assay on HaCat [1], in the assay with KB-3-1 and in the assay on HACAT [2] was inactive.

For `COc1cc(C2OC(c3ccc(OC)c(OC)c3)C(C)C2C)ccc1O` (stereo not given), the max response with CRL-7250 is -1.49%; with KB-3-1 it was -5.2%; in the assay on NIH3T3, -6.22%. For the same molecule, the result in the assay on HaCat [1] and in the assay on HACAT [2] was inactive.

For the molecule `Cc1c(NC(=O)c2cc3c(s2)CCCC3)cccc1-c1cn(C)c(=O)c(Nc2ccc(C3C(=O)N(C)CCN3C)cc2)n1` (stereo not given), the max response in the assay on CRL-7250 is -5.13%. For the same molecule, the call in the assay on HaCat [1], in the assay on KB-3-1 and with HACAT [2] was inactive.

With `COc1ccc(C(=O)O[C@H]2C=COC=C3C=C4C(=O)N(C)C(=S)C(=O)N4[C@@H]32)cc1Oc1cc(C=O)ccc1O`, the max response with CRL-7250 is -5.08%. In addition, the molecule was classed as inactive in the assay on HaCat [1] and with KB-3-1. The outcome with HACAT [2] is “inactive [at 17.4 µM]”.

Consider `COc1ccccc1OCCN1CC(COc2cccc3[nH]c4ccccc4c23)OCC1=O` (stereo not given), for which the molecule was classed as inactive in the assay with CRL-7250, in the assay on HaCat [1] and with HACAT [2]. The max response with KB-3-1 is -7.07%.

For `O=C(O)CSc1cc(NS(=O)(=O)c2ccc(Br)cc2)c2ccccc2c1O`, the results for the Potency with CRL-7250 and with KB-3-1 were 23100 nM (active) and 18400 nM (active), respectively. Further, the outcome in the assay on HaCat [1] and with HACAT [2] was inactive.

Turning to `COC1C(OC(=O)/C=C/C=C/C=C/C=C/C(=O)O)CCC2(CO2)C1C1(C)OC1CC=C(C)C` (stereo not given), the Potency result with JCK and with PC49 was “inactive” each time. Also, the Potency was 25.1 nM (active) in the assay on P93_24; 25.1 nM (active) in the assay on P94_40; 1410 nM (active) with PAD; 31.6 nM (active) in the assay on TAB165; 10.7 nM (active) in the assay with W2. Moreover, the max response in the assay on CRL-7250 is -15.2%; in the assay on HaCat [1], -3.3%; in the assay on NIH3T3, 0.0729%. The call with KB-3-1 was inactive.

Consider `CC(C)(Cc1nc(-c2ccc(O)cn2)no1)C(=O)NC1=C(C(=O)O)CCCC1`, for which the max response in the assay with CRL-7250 was -1.84%; in the assay on KB-3-1, 2.15%; in the assay with NIH3T3, -20.8%. The result in the assay on HaCat [1] and in the assay with HACAT [2] was inactive.

As for `O=C(NCC1(c2nc(-c3ccccc3)cs2)CCOCC1)c1cccc(-c2noc(C(F)(F)F)n2)c1`, the results for the max response in the assay with CRL-7250 and with KB-3-1 were -0.2% and -10.2%, respectively. Also, the result in the assay with HaCat [1] and in the assay with HACAT [2] was inactive.

As to `CN(C)c1cccc(Oc2cnc(Nc3cccc(O)c3)nc2)c1`, in the assay on CRL-7250, the max response is 4.02%. The result in the assay with HaCat [1], with KB-3-1 and in the assay with HACAT [2] was inactive.

Turning to `CCC(C)C(=O)Oc1cc(C)ccc1C1(COC(=O)C(C)C)CO1` (stereo not given), the max response in the assay with CRL-7250 is -0.891%; with KB-3-1, -3.14%. Moreover, the molecule was classed as inactive in the assay on HaCat [1] and with HACAT [2].

`COc1ccc2nccc(C(=O)CC[C@@H]3CCN(CC#Cc4cc(F)cc(F)c4F)C[C@@H]3C(=O)O)c2c1`: the results for the max response with CRL-7250 and in the assay on KB-3-1 were -3.43% and 5.2%, respectively. For the same molecule, the call in the assay with HaCat [1] and in the assay on HACAT [2] was inactive.
